# Like-named read-outs stand apart in the source and are kept apart here.
# Experiments:
# Parameters in all cases: species or system human, MV4-11 + K-562 + COLO205 + SK-N-BE2 + OVCAR-8
# [1] = system: EPHA2; conditions: read-out: apparent Kd, compound concentrations: 100 nM and 1000 nM (sheet 'Samples'), n = 1
# [2] = system: MAP4K5; conditions: read-out: apparent Kd, compound concentrations: 100 nM and 1000 nM (sheet 'Samples'), n = 1
# [3] = system: MAPK11; conditions: read-out: apparent Kd, n = 1
# [4] = system: PDGFRB; conditions: read-out: apparent Kd, compound concentrations: 100 nM and 1000 nM (sheet 'Samples'), n = 1
# [5] = system: PKN3; conditions: read-out: apparent Kd, compound concentrations: 100 nM and 1000 nM (sheet 'Samples'), n = 1
# [6] = system: EPHA4; conditions: read-out: apparent Kd, compound concentrations: 100 nM and 1000 nM (sheet 'Samples'), n = 1
# [7] = system: EPHB2; conditions: read-out: apparent Kd, compound concentrations: 100 nM and 1000 nM (sheet 'Samples'), n = 1
# [8] = system: EPHB4; conditions: read-out: apparent Kd, compound concentrations: 100 nM and 1000 nM (sheet 'Samples'), n = 1
# [9] = system: TGFBR2; conditions: read-out: apparent Kd, compound concentrations: 100 nM and 1000 nM (sheet 'Samples'), n = 1
# [10] = system: ERCC2; conditions: read-out: apparent Kd, compound concentrations: 100 nM and 1000 nM (sheet 'Samples'), n = 1
# [11] = system: BUB1; conditions: read-out: apparent Kd, compound concentrations: 100 nM and 1000 nM (sheet 'Samples'), n = 1
# [12] = system: CDK16; conditions: read-out: apparent Kd, compound concentrations: 100 nM and 1000 nM (sheet 'Samples'), n = 1
# [13] = system: TAOK1; conditions: read-out: apparent Kd, compound concentrations: 100 nM and 1000 nM (sheet 'Samples'), n = 1
# [14] = system: AKT1; conditions: read-out: apparent Kd; compound concentrations:100 nM and 1000 nM (sheet 'Samples'); n = 1
# [15] = system: CSNK1A1; conditions: read-out: apparent Kd; compound concentrations:100 nM and 1000 nM (sheet 'Samples'); n = 1
# [16] = system: MAPK10; conditions: read-out: apparent Kd; compound concentrations:100 nM and 1000 nM (sheet 'Samples'); n = 1
# [17] = system: RIOK2; conditions: read-out: apparent Kd; compound concentrations:100 nM and 1000 nM (sheet 'Samples'); n = 1
smiles,measurement,setting,value
COc1cc(Nc2ccnc3cc(-c4ccncc4)ccc23)cc(OC)c1OC.Cl [GW494610A],potency estimated from few doses,[1]; CATDS: 2.8855283068255098E-2,0.577 µM
same,potency estimated from few doses,[2]; CATDS: 2.1260288667502202E-2,2.03 µM
same,potency estimated from few doses,"[3]; compound concentrations: 100 nM and 1000 nM (sheet 'Samples'), CATDS: 2.2230478875047501E-2",1.61 µM
same,potency estimated from few doses,[4]; CATDS: 4.8396986719482699E-2,0.136 µM
same,potency estimated from few doses,[5]; CATDS: 0.111672357015452,0.0241 µM
Cc1ccc(O)cc1Nc1ccnc2cc(-c3ccccn3)ccc12.Cl [GW440139A],potency estimated from few doses,[1]; CATDS: 2.9853649287190101E-2,0.529 µM
same,potency estimated from few doses,[6]; CATDS: 5.0335970342337201E-2,0.0816 µM
same,potency estimated from few doses,[7]; CATDS: 6.0515406545195598E-2,0.052 µM
same,potency estimated from few doses,[8]; CATDS: 9.4734389919906598E-2,0.0209 µM
same,potency estimated from few doses,[9]; CATDS: 0.155660799519896,0.00912 µM
Cl.O=C1N=C(NCc2ccccn2)S/C1=C\c1ccc2ncccc2c1 [RO4874953-001],potency estimated from few doses,[10]; CATDS: 7.2588346323970404E-2,1.85 µM
CC(C)c1nc(-c2cccc(NS(=O)(=O)c3ccccc3)c2)c(-c2ccnc(Nc3ccc4c(c3)CN(C)CC4)n2)s1 [GSK1649598A],potency estimated from few doses,[11]; CATDS: 1.7014993428197001E-2,0.579 µM
same,potency estimated from few doses,[12]; CATDS: 3.5928247701673299E-2,0.112 µM
same,potency estimated from few doses,[2]; CATDS: 1.3446008257637299E-2,1.32 µM
same,potency estimated from few doses,[13]; CATDS: 1.55271176192178E-2,0.769 µM
O=C1N=C(NCc2cccs2)SC1Cc1ccc2ncccc2c1 (centres unmarked) [RO4629078-000],potency estimated from few doses,[11]; CATDS: 7.2203356914043596E-3,1.93 µM
same,potency estimated from few doses,[1]; CATDS: 1.36009605508639E-2,0.342 µM
same,potency estimated from few doses,[6]; CATDS: 1.66325304555619E-2,0.238 µM
same,potency estimated from few doses,[7]; CATDS: 1.9892167159836899E-2,0.178 µM
same,potency estimated from few doses,[8]; CATDS: 2.1087498416613601E-2,0.162 µM
same,potency estimated from few doses,[10]; CATDS: 9.4373206529466905E-3,0.778 µM
same,potency estimated from few doses,[5]; CATDS: 1.04428727598351E-2,0.602 µM
same,potency estimated from few doses,[13]; CATDS: 7.4050083824812101E-3,1.73 µM
Cl.Oc1cccc(Nc2ccnc3cc(-c4ccncc4)ccc23)c1 [GW494601A],potency estimated from few doses,[1]; CATDS: 2.3824924917130601E-2,0.6 µM
same,potency estimated from few doses,[6]; CATDS: 3.3294473343985699E-2,0.165 µM
same,potency estimated from few doses,[7]; CATDS: 2.64855925277621E-2,0.385 µM
same,potency estimated from few doses,[8]; CATDS: 3.7673587952975797E-2,0.11 µM
same,potency estimated from few doses,[4]; CATDS: 1.9069305404636899E-2,1.97 µM
same,potency estimated from few doses,[9]; CATDS: 0.14921911016535599,0.00506 µM
Cc1cccc(-c2cc(-c3c[nH]nc3-c3ccccn3)ccn2)c1 [GW679395X],potency estimated from few doses,[14],1.77 µM
same,potency estimated from few doses,[15],1.81 µM
same,potency estimated from few doses,[16],1.73 µM
same,potency estimated from few doses,[3]; compound concentrations:100 nM and 1000 nM (sheet 'Samples'),1.35 µM
same,potency estimated from few doses,[17],1.63 µM
COc1cccc(-n2ncc3c(N/N=C/c4ccc(C(=O)NCCN(C)C)cc4)ncnc32)c1.Cl [GW784307A],potency estimated from few doses,[12]; CATDS: 2.5546052944154699E-2,2.02 µM

# Source: PMC11062922 (Nature Chemical Biology, 2023)
